These results are taken from PubChem BioAssay (NCI).

SMILES strings stand for the structures. This is part of a sample that, as a whole, favours compounds with a hit. Of some 83,000 tested, about 20% had one in any assay.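 In brief: 96-well plates, 48 h treatment, single concentration, percent growth endpoint.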 A number with no mark means an inactive call. Calls of active or inactive are those of the source. Rule for the calls: active = growth percent below 10; inactive = the rest.

Test in all cases: NCI-60 one-dose screen, 48 h (100 = growth as untreated, 0 = no growth, -100 = all killed)
Conditions in all cases: 10 µM unless noted

The test system of test [1] is SR leukemia.
Test [2] concerns RPMI-8226 leukemia.
In test [3] the test system is OVCAR-8 ovarian.
The subject of test [4] is OVCAR-5 ovarian.
Test [5] concerns OVCAR-4 ovarian.
Test [6] relates to SK-OV-3 ovarian.
Test [7] has as its system IGROV1 ovarian.
Test [8] relates to HS 578T breast.
Test [9] concerns NCI/ADR-RES ovarian.
Test [10] relates to T-47D breast.
The subject of test [11] is BT-549 breast.
In test [12] the test system is MDA-MB-435 melanoma.
Test [13] relates to SW-620 colon.
For test [14], the system named is MCF7 breast.
The subject of test [15] is HCT-116 colon.
Test [16] relates to HCC-2998 colon.
The test system of test [17] is KM12 colon.
In test [18] the test system is OVCAR-3 ovarian.

Regarding `Clc1ccc(/C=C/c2nc(N3CCOCC3)c3nc(Cl)c(Cl)cc3n2)cc1`, the growth is 98% in [1]; 102% in [2]; 108% in test [3]; 110% in [4]; 128% in test [5]; 105% in [6]. Moreover, the growth is 117% in test [7]; 104% in [8]; 98.5% in test [9]; 73% in test [10]; 93.6% in test [11]; 98.1% in [12]. The growth in [13] was 114%; in test [14], 56.8%; in test [15] it was 83.7%; in [16], 94.4%; in test [17], 114%.

`COc1ccc(C(=O)c2cc(OC)c(OC)c(OC)c2)cc1/C=C/C(=O)c1ccc2c(c1)OCO2`: the growth is -10.3% (active) in test [1]; -3.8% (active) in test [2]; 19.4% in [3]; -16.7% (active) in test [4]; 36.6% in test [6]; 1.03% (active) in [18]. The growth in test [8] is 54%; in test [9], 5.77% (active); in test [10], 33.1%; in test [11], -10.4% (active); in test [12], 21.6%; in [13] it was -35.4% (active). Also, the growth in [14] is 19.8%; in test [15] it was -78.6% (active); in test [16] it was 27.3%; in test [17] it was -12% (active).

In the case of `COc1cc(CCn2nnc3c(NCCCCO)ncnc32)cc(OC)c1`, the growth in [1] is 96.4%; in [2] it was 95.7%; in test [3], 101%; in test [4] it was 121%; in test [5] it was 99.2%; in test [7], 109%. In addition, the growth in test [18] was 107%; in test [8], 101%; in test [9], 104%; in [12] it was 97.9%; in test [13] it was 97.9%; in test [15], 97.7%. Further, the growth is 102% in test [16] and 103% in [17].

Consider `CC/C=C\C[C@H](O)C/C=C1/C(=O)C(Cl)=C[C@@H]1C/C=C\CCCC(=O)OC`, for which the growth is 1.41% (active) in [1]; -12.2% (active) in test [2]; 1.69% (active) in [3]; -30% (active) in test [4]; -47.3% (active) in test [5]; -87.8% (active) in test [18]. Besides, the growth was 35.2% in test [8]; 14% in test [9]; -16.9% (active) in test [10]; -85.5% (active) in [11]; -43.7% (active) in test [12]; -55.3% (active) in [13]. The growth is -71.2% (active) in test [14], -83.7% (active) in test [15], -92.1% (active) in test [16] and -81.5% (active) in [17].

For `COc1cc2oc(-c3cccc(NC(=O)Nc4ccc5c(c4)OCO5)c3)cc(=O)c2c(OC)c1OC`, the growth in test [1] was 33.3%; in [2] it was -1.59% (active); in test [3], 44.3%; in [4] it was 118%; in [5], 69.1%; in test [7], 62.5%. Further, the growth in [18] was 56%; in [8], 59.4%; in test [9], 57.6%; in test [11] it was 59.8%; in test [12], 68.7%; in test [13], 57.3%. Besides, the growth in test [14] was 65.1%; in test [15] it was 50.2%; in test [16], 59.2%; in [17], 48.5%.

Take `C#CCN1C(=O)/C(=c2\sc3n(c2=O)C2C(NN=3)N(CC)C(=O)N2CC)c2ccccc21` (configuration not stated): the growth in test [1] was 10.1%; in test [2], 18.6%; in [3], 25.4%; in test [4], 33.5%; in test [5], 47.5%; in test [18], -13.6% (active). The growth in test [8] is -5.36% (active); in test [9], -4.94% (active); in test [11] it was 39.7%; in test [12] it was -63.2% (active); in test [13], 24.3%; in test [14] it was 23.3%. The results for the growth in [15], in test [16] and in test [17] were 4.43% (active), -1.47% (active) and 14.1%, respectively.

Turning to `C#CCN1C(=O)/C(=c2\sc3n(c2=O)NC2C(N=3)N(CC)C(=O)N2CC)c2ccccc21` (configuration not stated), the growth in test [1] was 15.5%; in test [2], 59.3%; in [3] it was 66.9%; in [4] it was 73.8%; in test [5], 51.9%; in [7], 66%. The growth is 23.1% in test [18]; 56.6% in [8]; 41.7% in [9]; 83.4% in [11]; -26.6% (active) in test [12]; 41% in test [13]. Besides, the growth in [14] was 42.2%; in test [15] it was 27%; in test [16], 100%; in [17], 46.8%.

With `CCn1cc(C(=O)O)c(=O)c2cc(F)c(N3CCN(S(=O)(=O)c4ccc(OC)c(OC)c4)CC3)cc21`, the growth is 88.3% in test [1]; 99.3% in test [2]; 102% in test [3]; 102% in test [4]; 110% in [5]; 108% in [7]. The growth in test [18] was 109%; in [9], 107%; in test [10], 87.2%; in test [11], 105%; in [12], 98.9%; in [13], 113%. For the same compound, the growth in test [14] was 100%; in test [15], 105%; in [16] it was 104%; in [17] it was 96.2%.

As for `COc1cccc(/C=C/c2c(C(=O)O)cccc2[N+](=O)[O-])c1OC`, the growth in test [1] was 103%; in test [2], 107%; in test [3], 110%; in [4], 103%; in [5], 113%; in test [18], 102%. Moreover, the growth in test [9] is 109%; in [10], 91.2%; in [11], 107%; in [12], 101%; in test [13] it was 99.7%; in test [14], 95.8%. The growth in test [15] was 97.9%; in [16] it was 104%; in test [17], 96.8%.

As for `Cc1cccc(NC(=O)c2sc3nc4c(cc3c2N)CCC4)c1C`, the growth in [1] is 25%; in [2], -5.02% (active); in test [3] it was 14.1%; in [4], 44%; in test [6], 37.9%; in [7], 44.6%. Also, the growth in test [8] was 28.6%; in test [9], -16.2% (active); in [10], 64%; in test [11], 61.7%; in test [12] it was -26.9% (active); in [13], 28.6%. For the same compound, the growth in test [14] is 13%; in [15] it was 19.7%; in [16], 33.1%; in test [17] it was 12.2%.
